From PubChem
SMN2 splice up – increases expression of the SMN2 splice variant | AID 1458 | HEK293 SMN2-luciferase splicing reporter, luminescence, 30-36 h | Potency, µM (titrated, usually from 46.1 µM), for the others: at the highest dose activity change, positive = activation, actives largely listed as activators | 210,000 tested, 2.8% active; note: % of control where 0% means no effect; nearly all actives have a fitted effect of over 55% in size
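HEK293 cells carry an SMN2 minigene-luciferase reporter in which exon 7 inclusion puts luciferase in frame. Cells were seeded at 2000 cells/well, attached for 10-12 hours, then exposed to compounds for 30-36 hours at 37C before ONE-Glo luminescence.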
KinaseGlo FLuc – counter-screen: inhibitors of Kinase-Glo firefly luciferase; Potency, µM (doses to about 38.3 µM), without a hit: at the top dose activity change, negative = inhibition, hits mostly inhibitors; Q27757; 200,000 tested, 0.28% active; Kinase-Glo luciferase, ATP luminescence, 8 min; note: % is set by controls: 0 for no effect and ±100 for the full control effect; nearly all actives have a fitted effect of over 60% in size
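Compound is pinned into ATP-containing buffer (10 uM ATP, imidazole pH 7.2, 7 mM MgCl2). Kinase-Glo luciferase reagent is then added. Light output is recorded following an 8-min room-temperature incubation.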
ELG1 genotox – induces genotoxicity in HEK293T cells with luciferase-tagged ELG1; AID 504466; Potency, µM (top dose mostly 46 µM), for inactives: at the top dose activity change, positive = activation, hits mostly activators; 330,000 tested, 1.3% active; HEK293T ELG1-luciferase reporter, luminescence, 16 h; note: % of control where 0% means no effect; nearly all actives have a fitted effect of over 60% in size
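Quantitative HTS format in 1536-well plates. HEK293T ELG1-luciferase reporter cells receive test compound and are incubated 16 hr at 37 °C, 5% CO2; ONE-Glo added, 30 min room temperature, then luminescence read.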
NPC1 prom act – activators of NPC1 promoter; Huh7 NPC1 promoter luciferase reporter, 24 h; Potency, µM (titrated, usually from 9.22 µM), for inactives: top-dose activation, actives largely listed as activators; 320,000 tested, 2.4% active; note: % of control where 0% means no effect; nearly all actives have a fitted effect of over 60% in size
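NPC1 promoter–luciferase Huh7 cells; 24 h compound; luminescence.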
FLuc counter – firefly luciferase modulation, counter-screen for miR-21 project; Potency, µM (top dose mostly 57.5 µM), for the others: at the top dose activity change, negative = inhibition, usual class: inhibitors; P08659; purified FLuc, Km substrates, luminescence inhibition; AID 588342; 360,000 tested, 6.9% active;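 note: plate controls were vehicle for no effect and reference inhibitor for full effect; nearly all actives have a fitted effect of over 55% in size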
Target sequence (P08659 whole entry, looked up): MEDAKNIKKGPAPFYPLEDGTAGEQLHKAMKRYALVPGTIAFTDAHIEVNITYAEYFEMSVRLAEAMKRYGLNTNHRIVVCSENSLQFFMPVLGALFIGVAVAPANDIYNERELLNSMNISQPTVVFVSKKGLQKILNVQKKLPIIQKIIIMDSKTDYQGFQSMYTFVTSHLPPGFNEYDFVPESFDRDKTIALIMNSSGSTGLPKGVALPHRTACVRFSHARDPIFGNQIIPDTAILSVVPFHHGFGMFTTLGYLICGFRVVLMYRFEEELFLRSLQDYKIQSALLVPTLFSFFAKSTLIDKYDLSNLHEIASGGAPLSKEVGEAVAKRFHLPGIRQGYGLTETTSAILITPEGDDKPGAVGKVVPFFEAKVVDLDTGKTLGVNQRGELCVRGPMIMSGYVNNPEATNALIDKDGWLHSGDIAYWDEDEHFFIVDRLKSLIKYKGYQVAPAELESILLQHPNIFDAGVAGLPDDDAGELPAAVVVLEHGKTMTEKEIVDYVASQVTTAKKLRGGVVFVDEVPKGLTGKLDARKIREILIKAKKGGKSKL
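Biochemical qHTS of compounds, final roughly 60 µM downward over six points, against 10 nM purified firefly luciferase using Km concentrations of substrates (10 uM D-luciferin, 10 uM ATP) in Tris acetate pH 7.5 buffer; luminescence output.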
Rab9 promoter act – activates the Rab9 promoter; 320,000 tested, 2.8% active; Potency, µM (top dose mostly 9.22 µM), for inactives: at the highest dose activation, negative = inhibition, usual class: activators; Huh7 Rab9 promoter-luciferase reporter, luminescence, 24 h; note: % of control where 0% means no effect; nearly all actives have a fitted effect of over 60% in size
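Luminescence from Amplite-detected luciferase (10 minutes, ambient) reports Rab9 promoter activation. Before that, stable Rab9-luciferase Huh7 cells (1500/well, reduced-serum OP-MEM I plus 10% FBS) were exposed to compound for 24 hours at 37C.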
Numbers without * were called inactive; ? = inconclusive; / = not tested or not shown; [ ] = another dose, or the depositor's remark. The list is not random: actives were taken first. Their share in the collection is about 7.5%. Calls come from the whole dose curve; as a rule, active = well fitted curve in the direction sought with a large enough effect; inconclusive = small, poorly fitted or top-dose-only effect, or another doubt; inactive = no such curve, though single readings can be large; an effect the other way counts as inactive or inconclusive. Potency is the fitted concentration of half-maximal effect.

SMILES	SMN2 splice up	KinaseGlo FLuc	ELG1 genotox	NPC1 prom act	FLuc counter	Rab9 promoter act
Cn1cccc1C(=O)NC(=O)COC(=O)C12CC3CC(CC(O)(C3)C1)C2	7%	-17%	9.2µM*	14%	6µM*	17%
O=C(CCCn1c(=O)c2cccn2c2ccccc21)Nc1cccc(Cl)c1	/	/	/	/	12µM*	/
CN(Cc1nc(-c2ccccn2)no1)S(=O)(=O)c1ccccc1	22%	-1%	?	12%	-9%	-1%
CC(=O)Nc1ccc(Nc2nc(-c3sc(NC(C)=O)nc3C)cs2)cc1	/	/	-10%	-12%	?	-3%
COc1cc2ccccc2cc1C(=O)Nc1cccnc1	13µM*	1%	8.2µM*	?	11µM*	?
O=C(Nc1ccc(-c2nnn(CC(=O)N3CCN(C(=O)c4ccco4)CC3)n2)cc1)c1ccccc1F	-5%	1%	-6%	16%	11µM*	24%
CN1CCN(C2=C(Cl)C(=O)N(CCc3ccccc3)C2=O)CC1	13µM*	4%	14%	19%	?	?
COc1ccc(C(=O)Nc2nnc(SCC(=O)NCc3ccco3)s2)cc1OC	/	/	2%	?	-3%	18%
O=C(Nc1ccc(C(=O)O)cc1)/C(=C\C=C\c1ccccc1)NC(=O)c1ccccc1Br	/	/	1%	2µM*	0.17µM*	3.2µM*
CC(C(=O)N1CCN(Cc2ccc3c(c2)OCO3)CC1)c1ccc([N+](=O)[O-])cc1 (stereo not given)	-25%	-1%	-8%	2%	0%	8%
O=C(NC(=S)Nc1ccccn1)c1cncc(Br)c1	-25%	-2%	11%	?	15µM*	?
CCOC(=O)COc1ccc([N+](=O)[O-])cc1-c1ccnc2cc(-c3ccc(C)cc3)nn12	10%	/	/	/	0%	/
CCCCC(=O)Nc1nnc(S(=O)(=O)N(CC)c2ccccc2)s1	/	/	-3%	0%	0%	-1%
COc1ccc2c(c1)C(c1ccc(Cl)cc1)NC(=O)C2 (stereo not given)	/	/	2%	-2%	0%	-3%
CCOc1ccccc1CNC(=O)c1ccc2nc(N3CCC(C)CC3)sc2c1	-3%	/	/	/	?	/
O=[N+]([O-])c1ccc(NNC(=S)Nc2ccc(F)cc2)cc1	-55%	-12%	7%	22%	19µM*	13%
CC(C)(C)c1ccc(C(=O)COC(=O)CN2C(=O)NC3(CCCC3)C2=O)cc1	/	/	5%	-3%	8.5µM*	0%
Cc1ccc(N2C(=O)c3ccccc3C2Nc2ccccc2F)nc1 (stereo not given)	-5%	-5%	2%	-5%	0%	20%
CCOP(=O)(OCC)C(C)(C)NC(=O)Nc1ccc(Cl)c(Cl)c1	/	/	-7%	-5%	1%	-7%
Cc1ccc(NC(=O)Cn2c(-c3ccc4c(c3)OCO4)cn(-c3ccccc3)c2=O)cc1	?	/	/	/	12µM*	/
O=S(=O)(c1ccccc1)N1CCC2(CCN(c3ccc(-c4ccccc4)cc3)CC2)CC1	-14%	-1%	/	/	/	/
COc1ncc2nc(-c3cc(F)cc(F)c3)c(=O)n(CCC#N)c2n1	-10%	-2%	/	/	/	/
COc1ccc(S(=O)(=O)NNC(=O)c2csc(-n3nc(C)cc3C(F)(F)F)n2)cc1	-8%	-5%	3%	1%	7%	-11%
CCOc1ccc(/C=C/C(=O)c2ccccc2)cc1OC	1%	-2%	?	?	4.3µM*	?
O=C(Nc1ccc(N2CCCCC2)cc1)c1ccc(F)cc1	3.5µM*	-11%	1.6µM*	0.89µM*	1.2µM*	0.45µM*
SMILES	SMN2 splice up	KinaseGlo FLuc	ELG1 genotox	NPC1 prom act	FLuc counter	Rab9 promoter act
CC1(C)O[C@@H]2C[C@H]3[C@H]4C[C@H](F)C5=CC(=O)CC[C@]5(C)[C@@H]4[C@H](O)C[C@]3(C)[C@]2(C(=O)CO)O1	-2%[20.6 µM]	-1%[17.1 µM]	/	/	/	/
O=CN1CCN(C(=O)c2ccc(-c3nc4ccccc4s3)s2)CC1	/	-8%	?	1.8µM*	11µM*	1.1µM*
COc1ccc(CNC(=O)Cn2c(=O)n(CCC(=O)N3CCCCC3)c(=O)c3sccc32)cc1	/	/	-8%	-7%	2%	-5%
Cc1ccc(NC(=O)CN2C(=O)NC(C)(c3ccc4c(c3)OCO4)C2=O)cc1 (stereo not given)	/	/	-1%	/	/	/
COc1ccc(C(=O)Nc2ccc3ccccc3n2)cc1OC	/	/	?	2.8µM*	13µM*	2.8µM*
COc1ccccc1C(=O)NCC(=O)N/N=C/c1cn[nH]c1-c1ccccc1	2%	1%	-8%	2%	-8%	-4%
Cc1nc(NC(=O)COC(=O)CCc2nc3ccccc3s2)c(Cl)cc1Cl	-8%	-2%	1%	-2%	1%	-9%
O=C(Nc1ccccc1Oc1ccsc1C(=O)O)c1ccccc1F	/	/	-5%	2%	-4%	-5%
CC(=O)Nc1cccc(N=NN2CCCCC2)c1	0%	0%	9%	7%	17µM*	14%
Cc1nc2c(ccc3nc(NC(=O)c4ccc5c(c4)OCCO5)sc32)s1	?	-9%	?	0.32µM*	0.21µM*	0.71µM*
Cc1c(Nc2nc3ccccc3n3c(C)nnc23)cccc1C(=O)O	/	/	/	/	-10%	/
CCCCOC(=O)Nc1ccc(N(C)C)cc1	11µM*	-11%	9.2µM*	4µM*	3µM*	2.8µM*
NC(=O)c1cc2cc(Cc3ccccc3Cl)ccc2oc1=O	-6%	-1%	5%	-3%	-1%	0%
CC(C)c1ccc(S(=O)(=O)/N=C2\C=C(NS(=O)(=O)c3ccccc3)C(=O)c3ccccc32)cc1	/	/	-10%	8%	19µM*	12%
CCN(CC)c1ccc(C(=O)NNC(=O)CNC(=O)c2ccco2)cc1	/	/	3%	-1%	?	-4%
COc1cccc(C(=O)Nc2ccccc2C(=O)OCc2cc(=O)n3c(C)csc3n2)c1	/	/	/	/	-5%	/
COc1cc([N+](=O)[O-])ccc1NC(=O)CCCOc1ccccc1	6%	7%	1%	1%	-1%	1%
N#Cc1c(NC(=O)CSc2nnnn2C2CCCCC2)sc2c1CCCC2	/	/	0%	7%	2%	-2%
O=C(NCc1ccco1)c1ccc(Oc2ccccc2)cc1	0%	0%	?	14%	24µM*	16%
Cc1nc(-c2ccccc2)sc1-c1nc(-c2cccs2)ncc1S(=O)(=O)c1ccccc1	-26%	-1%	3%	-3%	3%	-2%
CCCCc1cc(=O)oc2cc(OCC(=O)Nc3ccccn3)ccc12	/	/	13µM*	?	21µM*	4.5µM*
O=C(CN1C(=O)CCc2cc(S(=O)(=O)N3CCOCC3)ccc21)NCc1ccc(F)cc1	/	/	/	/	-4%	/
COc1cc2[nH]c(=O)n(CCCC(=O)N(C)Cc3ccccc3)c(=O)c2cc1OC	14%	/	/	/	2%	/
COC(=O)c1cc2sccc2n1CC(=O)Nc1ccc(C)cc1C	-2%	/	/	/	-10%	/
